Vc quorum ag: inducers of Vibrio cholerae quorum light production without autoinducers, primary screen, BH1578 luxS cqsA deficient, single point; V. cholerae BH1578 lux reporter, luminescence, 6 h; activation, % at 18.7 µM; 350,000 tested, 0.16% active; AID 588436, 2011; in the data active = activation mostly above about 9.7%, no sharp cut-off; inconclusive = no clear call, values can overlap the other calls; inactive = mostly below about 3.7%
Anthrax LF prot: Bacillus anthracis LF protease inhibitors, primary screen, biochemical, multiplex microsphere, MLPCN library. multiplex microsphere protease cleavage assay. 360,000 tested, 0.12% active. Lethal factor (Bacillus anthracis), P15917. inhibition, % at 10 µM; note: plate controls were buffer without enzyme for full effect and enzyme alone for no effect
Target sequence (P15917 whole entry, looked up): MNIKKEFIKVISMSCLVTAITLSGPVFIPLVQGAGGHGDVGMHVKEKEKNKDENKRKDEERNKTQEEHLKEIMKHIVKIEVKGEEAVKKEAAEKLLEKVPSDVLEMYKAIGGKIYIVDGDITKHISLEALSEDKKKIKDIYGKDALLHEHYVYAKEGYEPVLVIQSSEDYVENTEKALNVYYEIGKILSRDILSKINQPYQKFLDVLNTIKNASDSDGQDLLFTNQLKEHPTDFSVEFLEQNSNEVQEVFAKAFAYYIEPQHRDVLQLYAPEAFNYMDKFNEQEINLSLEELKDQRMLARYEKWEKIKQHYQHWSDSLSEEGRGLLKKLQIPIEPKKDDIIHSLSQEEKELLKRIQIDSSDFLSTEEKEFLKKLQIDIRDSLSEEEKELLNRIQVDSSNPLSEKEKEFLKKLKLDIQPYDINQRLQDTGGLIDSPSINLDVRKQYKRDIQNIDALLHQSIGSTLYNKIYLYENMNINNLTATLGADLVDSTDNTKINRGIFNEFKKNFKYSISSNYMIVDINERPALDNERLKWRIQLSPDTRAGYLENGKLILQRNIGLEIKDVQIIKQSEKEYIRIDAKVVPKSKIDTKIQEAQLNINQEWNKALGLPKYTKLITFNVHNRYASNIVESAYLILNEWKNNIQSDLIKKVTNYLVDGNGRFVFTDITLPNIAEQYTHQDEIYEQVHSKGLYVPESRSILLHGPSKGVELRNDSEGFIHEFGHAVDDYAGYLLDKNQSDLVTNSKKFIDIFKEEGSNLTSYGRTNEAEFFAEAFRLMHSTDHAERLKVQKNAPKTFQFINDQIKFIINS
BoNT-A LC inh2: BoNT/A light chain protease inhibitors, primary screen, biochemical, flow cytometry, MLPCN library. Botulinum neurotoxin type A light chain protease (Clostridium botulinum A str. ATCC 3502). multiplex microsphere protease substrate cleavage. inhibition, % at 10 µM. 360,000 tested, 0.17% active. AID 588499, 2011; note: plate controls were buffer without enzyme for full effect and enzyme alone for no effect
Bead autofluor: compound fluorescence in toxin protease inhibitor counterscreen | compound autofluorescence counterscreen, microsphere flow cytometry; hits give high values | fluorescence intensity (concentration not given with the values) | 360,000 tested, 3.1% active | AID 624483; in the data active = fluorescence intensity above about 16000; inconclusive = no clear call, values can overlap the other calls
BoNT F protease: BoNT/F light chain protease inhibitors, primary screen, biochemical, flow cytometry, MLPCN library; inhibition, % at 10 µM; Multiplex microsphere protease cleavage assay; 360,000 tested, 0.22% active; Botulinum neurotoxin type F light chain protease (Clostridium botulinum); in the data active = inhibition above about 35%, passing the limit was not always enough; inconclusive = no clear call, values can overlap the other calls; note: plate controls were buffer without enzyme for full effect and enzyme alone for no effect
* = called active by the depositor; i = inactive; ? = inconclusive; · = no result given. In the library only some 3.5% were active in any assay of this set; here they are far more common. Cut-off read from the data, not from the text of the source, unless noted: active = inhibition above about 30%; inconclusive = no clear call, values can overlap the other calls; inactive = below that.

SMILES	Vc quorum ag	Anthrax LF prot	BoNT-A LC inh2	Bead autofluor	BoNT F protease
OCCN(Cc1ccccc1)Cc1cccc(F)c1	2.0	0.9	-1.3	20011*	-0.2
COc1ccc(N(CC(=O)Nc2ccc(F)c(Cl)c2)S(=O)(=O)c2c(C)noc2C)cc1	i	-4.3	0.3	16336*	0.1
Clc1ccc(Cc2ccccn2)cc1	1.6	-2.5	0.7	6221	4.3
Cc1cc(=O)[nH]c(N2CCN(Cc3ccccc3)CC2)n1	-0.4	-1.4	-0.8	10349	-8.0
CCOC(=O)C1CCN(Cc2cn[nH]c2-c2ccccc2)CC1	i	2.8	-1.1	20102*	-2.0
CC(C)(C)NC(=O)CN(C(=O)C1(C)CC(=O)N=C2C=CC=CN21)C1CCCC1 (configuration not stated)	-0.2	-4.3	-4.7	23762*	-7.0
O=C(O)c1ccc2nc(C(F)(F)F)[nH]c2c1	i	-0.4	?	21497*	-4.8
COc1ccc(N2CCN(C(CNS(=O)(=O)c3ccccc3)c3ccccc3)CC2)cc1 (configuration not stated)	-0.9	-3.3	0.8	5509	-9.5
CC1CCCN(CCCOc2ccccc2-c2ccccc2)C1 (configuration not stated)	i	-3.7	-0.4	4374	-2.9
Cc1cccc(Cn2cc(/C=C/[N+](=O)[O-])c3ccccc32)c1	-0.2	15.1	27.9	8917	19.6
COc1cc(C)nc(NC(=S)N(C)C(=O)c2ccccc2)n1	-0.6	·	·	·	·
Nc1c(NC2CCCCC2)c2ccccc2oc1=O	-0.5	-0.7	2.6	22176*	2.4
Nc1nnc(SCc2ccccc2)n1-c1ccccc1	3.1	-13.0	?	17516*	9.2
CCC(CC)Nc1ccc(C(CC(N)=O)NC(=O)Cc2cccc3ccccc23)cc1[N+](=O)[O-] (configuration not stated)	i	-1.5	0.5	2948	-8.9
CC(=O)Oc1ccccc1Cn1c(C)c(C(=O)NCc2ccccc2C(F)(F)F)sc1=O	-0.5	1.7	0.1	5097	-2.4
CCCCNc1cc(C)oc(=O)c1C(C)=O	-1.4	-2.1	6.1	21662*	6.0
Cc1ccc(-n2c(=O)c3sccc3n(CC(=O)NCc3ccco3)c2=O)cc1	i	-2.5	-0.7	8193	-7.7
COc1cccc(-n2c(=O)n(Cc3ccccc3)c(=O)c3[nH]cnc32)c1C	-0.6	-1.9	-2.5	4408	?
COc1ccc(-c2cc(C(F)F)n3ncc(C(=O)N4CCN5CCCC5C4)c3n2)cc1 (configuration not stated)	i	-16.4	11.5	17221*	16.3
COc1ccc(-c2nsc(C(=O)N(c3ccc(F)cc3)C(C(=O)NC3CCCC3)c3ccc(OC)cc3)c2N)cc1 (configuration not stated)	5.9	-2.8	-0.7	23904*	0.6
CC(=O)COC(=O)CCc1nc2ccccc2[nH]c1=O	1.4	-7.6	-1.5	6760	-15.9
Cc1ccc(-c2cc(C(=O)NCc3cccnc3)no2)cc1	-0.7	-11.1	9.3	17516*	10.0
Clc1ccc(-c2noc(COc3ccccc3)n2)cc1	i	-3.4	2.2	22341*	0.6
NC(=O)CSc1nnc(CSc2ncccn2)n1-c1ccccc1	-0.4	-0.5	-0.4	2392	-1.8
COc1cc(C(O)P(=O)(OC2CCCCC2)c2ccc(N(C)C)cc2)cc(OC)c1OC (configuration not stated)	12.5	-3.2	-1.6	16951*	-4.1
SMILES	Vc quorum ag	Anthrax LF prot	BoNT-A LC inh2	Bead autofluor	BoNT F protease
COc1ccc(-c2cc3nc(C)cc(C)n3n2)cc1	-0.2	-0.2	-0.3	20324*	-1.9
CC1(c2nc3ccccc3[nH]2)CCC(=O)N1C1CC1 (configuration not stated)	·	2.9	0.1	5623	-0.1
COc1ccc(-c2cncc3nccn23)cc1OC	0.3	-7.9	-0.6	4079	-2.9
CCn1cc(C(=O)NCc2ccc3c(c2)OCO3)c(=O)c2cc(S(=O)(=O)N3CCOCC3)ccc21	-2.8	-0.4	?	21213*	-9.7
Cn1cc(CC(=O)NCCCN2CCOCC2)c2ccccc21	-0.3	2.0	-0.3	2034	-1.5
CN1CCC(N2CC3CC(C2)c2cccc(=O)n2C3)CC1 (configuration not stated)	i	-0.1	-2.2	24622*	-5.9
O=c1nc(N/N=C/C=C/c2ccccc2)cn[nH]1	-0.6	0.6	-3.2	5302	-7.2
CCCNC(=O)c1c(N)n(Cc2ccc3c(c2)OCO3)c2nc3ccccc3nc12	-6.2	-1.7	3.7	23041*	4.3
CCOC(=O)c1ccc(NC(=O)CSCCC(=O)O)cc1	-0.6	-6.0	-0.2	4347	0.5
O=C1CN(C(=O)CSc2nnnn2C2CC2)c2ccccc2N1	-1.0	-1.2	0.5	5709	-13.3
CCOc1ccccc1N1CC(C(=O)NCCOc2ccccc2OC)CC1=O (configuration not stated)	-0.8	·	·	·	·
CN1CCN(C(=O)CCN2C(=O)c3ccccc3C2=O)CC1	0.4	-2.0	0.0	4011	-1.4
CCOC(=O)C1CCN(C(=O)c2ccccc2NC(C)=O)CC1	i	-5.2	-0.3	2982	1.2
COC(=O)C(O)(c1ccc(NC(=O)Oc2ccccc2)cc1)C(F)(F)F (configuration not stated)	-0.6	1.4	0.3	2240	-4.1
CCOC(=O)Cn1nnnc1CN(Cc1cccs1)Cc1cc2cc(C)cc(C)c2[nH]c1=O	-7.4	4.2	-0.6	23938*	-1.1
CCC(C)NC(=O)c1ccccc1C(=O)NC(C)CC (configuration not stated)	2.5	-2.6	-3.5	24599*	-6.4
Cc1ccc(CSc2nnc(CNc3ccc(F)cc3)o2)cc1	0.4	-1.8	-0.7	4453	-6.4
CCCC(=O)Nc1nnc(Cc2ccccc2)s1	5.6	-2.6	-1.6	24700*	-0.9
Cn1cc(CN2CCc3ccccc3C2)c2ccccc21	-0.2	1.3	-2.7	21029*	-3.5
CCOc1ccccc1N1CCN(CC(=O)Nc2cc(C)on2)CC1	-0.3	-1.0	-0.8	3353	-5.8
COc1ccccc1CN(Cc1cc2cc3c(cc2[nH]c1=O)OCCO3)Cc1nnnn1Cc1ccco1	-0.4	-4.4	-0.2	23267*	-5.4
CCOCc1nnc(NC(=O)CSCc2ccccc2)s1	-2.6	-1.9	?	20554*	4.5
COc1ccc(CNC(=O)C2CCN(C(=O)N(C)C)CC2)c(OC)c1	i	-3.6	?	16860*	-3.2
CC12CN(C(=O)c3ccc(Cl)cc3)C3(C#N)CC1CCC23C (configuration not stated)	i	-0.7	?	22214*	-11.7

Compound activity: PubChem BioAssay, several laboratories
